Reference: PubChem BioAssay
Calls of active or inactive are those of the source.

How the values were obtained:
[1] = tested on: Plasmodium falciparum Sir2 (PF13_0152, Sir2A); test: Plasmodium falciparum Sir2A binding compounds – biochemical, small-molecule microarray, 635 nm fluorescence, primary screen (AID 1098); conditions: fluorescence 635 nm, higher = more signal;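 further: score merges spot fluorescence intensity with its signal-to-noise ratio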
[2] = probe aDKK1 binding to arrayed compounds – biochemical, biotinylated probe, 635/667 nm fluorescence, primary screen (AID 1099); conditions: small-molecule microarray, higher = more signal;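 further: score merges 667nm spot fluorescence with signal to noise across triplicate slides; reference of the scale not given here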
[3] = probe aCHRDL2 binding to arrayed compounds – biochemical, biotinylated probe, 635/667 nm fluorescence, primary screen (AID 1100); conditions: small-molecule microarray, higher = more signal
[4] = change in splice reporter luminescence, either direction, cell-based, HEK293, spliceosome inhibition project, primary screen (AID 1101); conditions: HEK293 splicing luciferase reporter, 24 h, higher = more signal, called active from +8 up or from −8 down;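 further: HEK293 cells carrying a splicing-competent luciferase reporter gene; test concentration not given here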
[5] = biological target: Fibroblast growth factor 10 (Homo sapiens) (UniProt O15520); test: compounds binding fibroblast growth factor 10 – biochemical, small-molecule microarray, 635 nm fluorescence, primary screen (AID 1102); conditions: FGF10 binding, fluorescence 635 nm, higher = more signal
[6] = tested on: glycogen synthase kinase-3 (GSK3A per assay name; protocol says GSK3B); test: compounds binding glycogen synthase kinase-3 – biochemical, small-molecule microarray, 635 nm fluorescence, GSK3A, primary screen (AID 1103); conditions: fluorescence 635 nm, higher = more signal; further: the record names both GSK3A and GSK3B
[7] = biological target: Epidermal growth factor receptor (Homo sapiens) (UniProt P00533); test: compounds binding epidermal growth factor receptor – biochemical, small-molecule microarray, 635 nm fluorescence, primary screen (AID 1104); conditions: EGFR binding, higher = more signal;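 further: score merges 667 nm emission intensity with spot signal to noise over triplicate slides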
[8] = biological target: Follistatin-related protein 3 (Homo sapiens) (UniProt O95633); test: compounds binding follistatin-related protein 3 – biochemical, small-molecule microarray, 635 nm fluorescence, primary screen (AID 1105); conditions: FSTL3 binding, higher = more signal;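 further: score merges emission near 667 nm and signal to noise per printed spot across three slides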
[9] = biological target: Dickkopf-related protein 1 (Homo sapiens) (UniProt O94907); test: small molecules binding DKK1 protein – biochemical, small-molecule microarray, 635 nm fluorescence scan, primary screen (AID 1106); conditions: higher = more signal;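 further: score merges emission near 667 nm with signal to noise over three replicate slides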
[10] = tested on: Inhibin beta A chain (activin A); test: small molecules binding activin A – biochemical, small-molecule microarray, 635 nm fluorescence scan, primary screen (AID 1107); conditions: INHBA, higher = more signal;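 further: mouse activin A protein probed at 4.33 µg/mL on printed slides; score merges bound-protein fluorescence near 667 nm with spot signal-to-noise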

Fibroblast growth factor 10 (Homo sapiens), sequence (O15520 whole entry, looked up): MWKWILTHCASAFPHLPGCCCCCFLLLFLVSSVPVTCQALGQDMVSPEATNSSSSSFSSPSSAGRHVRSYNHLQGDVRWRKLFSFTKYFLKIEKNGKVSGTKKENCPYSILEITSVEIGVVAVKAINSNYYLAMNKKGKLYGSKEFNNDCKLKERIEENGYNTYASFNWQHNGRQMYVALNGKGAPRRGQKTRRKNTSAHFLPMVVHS
Follistatin-related protein 3 (Homo sapiens), sequence (O95633 whole entry, looked up): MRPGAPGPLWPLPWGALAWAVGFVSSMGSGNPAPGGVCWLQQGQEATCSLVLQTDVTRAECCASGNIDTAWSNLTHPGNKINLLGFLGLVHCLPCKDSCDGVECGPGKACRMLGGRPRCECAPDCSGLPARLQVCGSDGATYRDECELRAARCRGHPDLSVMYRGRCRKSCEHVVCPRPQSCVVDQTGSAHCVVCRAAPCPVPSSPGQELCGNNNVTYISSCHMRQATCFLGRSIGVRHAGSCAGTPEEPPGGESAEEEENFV
Epidermal growth factor receptor (Homo sapiens), sequence (P00533 whole entry, looked up): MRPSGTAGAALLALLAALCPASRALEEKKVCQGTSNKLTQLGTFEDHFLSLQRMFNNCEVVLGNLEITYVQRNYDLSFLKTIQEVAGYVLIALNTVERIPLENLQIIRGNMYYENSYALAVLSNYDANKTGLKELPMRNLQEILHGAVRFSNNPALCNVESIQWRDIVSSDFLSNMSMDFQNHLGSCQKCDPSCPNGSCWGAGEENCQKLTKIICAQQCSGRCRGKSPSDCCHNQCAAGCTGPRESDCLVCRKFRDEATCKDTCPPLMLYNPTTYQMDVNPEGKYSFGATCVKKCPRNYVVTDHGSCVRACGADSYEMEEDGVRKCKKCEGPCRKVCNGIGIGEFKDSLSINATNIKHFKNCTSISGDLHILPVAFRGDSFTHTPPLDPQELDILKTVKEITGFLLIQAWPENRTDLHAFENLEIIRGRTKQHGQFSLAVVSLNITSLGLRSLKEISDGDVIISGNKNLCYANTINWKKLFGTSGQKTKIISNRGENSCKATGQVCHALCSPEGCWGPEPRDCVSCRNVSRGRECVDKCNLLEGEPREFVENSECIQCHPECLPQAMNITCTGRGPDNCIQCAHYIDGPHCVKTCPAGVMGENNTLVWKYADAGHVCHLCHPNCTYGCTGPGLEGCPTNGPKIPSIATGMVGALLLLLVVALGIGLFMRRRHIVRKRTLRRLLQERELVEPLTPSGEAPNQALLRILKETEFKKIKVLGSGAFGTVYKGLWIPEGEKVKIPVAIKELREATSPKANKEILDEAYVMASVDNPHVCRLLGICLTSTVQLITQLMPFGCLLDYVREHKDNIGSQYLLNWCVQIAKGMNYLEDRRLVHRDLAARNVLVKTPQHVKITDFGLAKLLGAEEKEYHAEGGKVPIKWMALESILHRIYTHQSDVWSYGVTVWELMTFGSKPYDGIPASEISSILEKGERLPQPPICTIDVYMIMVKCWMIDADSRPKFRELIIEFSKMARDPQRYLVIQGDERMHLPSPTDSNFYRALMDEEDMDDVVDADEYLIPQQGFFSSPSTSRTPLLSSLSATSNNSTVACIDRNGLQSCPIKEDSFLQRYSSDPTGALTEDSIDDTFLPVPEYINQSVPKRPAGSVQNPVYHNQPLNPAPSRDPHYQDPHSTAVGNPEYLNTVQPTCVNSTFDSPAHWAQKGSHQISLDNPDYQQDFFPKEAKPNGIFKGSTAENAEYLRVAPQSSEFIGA
Dickkopf-related protein 1 (Homo sapiens), sequence (O94907 whole entry, looked up): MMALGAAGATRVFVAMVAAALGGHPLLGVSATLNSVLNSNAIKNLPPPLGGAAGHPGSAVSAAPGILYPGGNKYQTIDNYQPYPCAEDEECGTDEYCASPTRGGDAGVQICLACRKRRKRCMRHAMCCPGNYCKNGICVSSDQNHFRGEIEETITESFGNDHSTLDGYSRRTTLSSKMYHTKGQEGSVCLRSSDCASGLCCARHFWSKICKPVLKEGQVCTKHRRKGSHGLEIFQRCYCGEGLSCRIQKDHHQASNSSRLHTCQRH

SMILES	composite z-score [1]	composite z-score [2]	composite z-score [3]	z-score [4]	composite z-score [5]	composite z-score [6]	composite z-score [7]	composite z-score [8]	composite z-score [9]	composite z-score [10]
CC(C)CON=C1C[C@@H](O)[C@@H](O)[C@@H]2[C@@H]3C(=O)N(Cc4ccccc4)C(=O)[C@@H]3CC[C@H]12	0.296	-0.373	-0.583	-1.59 (inactive)	0.415	0.314	0.553	0.538	0.373	-0.204
CCOC(=O)[C@H](Cc1ccccc1)NC(=O)CCC1CC(OC(=O)NCc2cccc3ccccc23)CC2(CCCC(COC(=O)NCCOc3ccccc3)O2)O1 (stereo not given in full)	1.2	-0.351	-0.477	-1.82 (inactive)	0.441	0.974	0.575	0.579	0.504	0.011
CO[C@H]1COC(=O)[C@H](C)COC(=O)[C@H](C)NC(=O)CC=C[C@H]1C	0.378	-0.579	-1.42	0.0547 (inactive)	1.07	1.24	1.54	1.51	1.28	0.843
CCN1C(=O)[C@H]2[C@H]3[C@H](O)[C@H](O)CC(=NOC[C@@H](O)[C@H]4O[C@@H]5OC(C)(C)O[C@@H]5[C@H]4O)[C@@H]3CC[C@H]2C1=O	1.03	-0.242	-0.461	0.217 (inactive)	0.203	-0.246	0.227	0.24	0.284	0.46
CCOC(=O)[C@H](Cc1ccccc1)NC(=O)CCC1CC(OC(=O)NCc2ccc3c(c2)OCO3)CC2(CCCC(COC(=O)NCCCN3CCCC3=O)O2)O1 (stereo not given in full)	0.465	-0.505	-0.431	-0.199 (inactive)	0.573	0.852	0.494	0.645	0.543	0.312
CC(C)[C@@H](OCc1ccccc1)[C@H](C)CON=C1[C@H]2CCn3c(=O)n(-c4ccccc4)c(=O)n3[C@H]2[C@H](O)[C@@H]2O[C@H]12	0.552	-0.0364	-0.562	3.43 (inactive)	0.785	0.227	0.329	0.0089	1.24	0.236
CC(C)[C@@H](OCc1ccccc1)[C@H](C)C=NO[C@@H](C)c1cn([C@H](CO)Cc2ccccc2)nn1	0.38	-0.215	-0.357	0.357 (inactive)	-0.045	0.148	-0.0006	0.105	-0.477	-0.245
O=C1C[C@@H](O)[C@@H](O)[C@@H]2[C@@H]3C(=O)N(c4ccc(F)cc4F)C(=O)[C@@H]3CC[C@H]12	0.88	-0.0704	-0.511	0.759 (inactive)	0.514	0.662	0.394	0.638	0.597	0.148
CCN1C(=O)[C@H]2[C@H]3[C@H](O)[C@H](O)CC(=NNC(=O)OCc4ccccc4)[C@H]3CC[C@H]2C1=O	-0.0508	0.0829	0.877	-0.45 (inactive)	0.186	-0.493	-0.198	-0.0353	-0.26	0.0251
CN1CCc2nc(-c3ccccc3)c(-c3ccccc3)cc2C1	-0.0565	-0.284	-0.225	0.0199 (inactive)	0.486	0.256	0.134	0.359	0.503	0.334
O=C1[C@H]2[C@H]3[C@H](O)[C@H](O)CC(=NOC[C@@H](O)COCc4ccco4)[C@@H]3CC[C@H]2C(=O)N1Cc1ccccc1	-0.422	-0.316	-0.611	-0.153 (inactive)	0.146	1.34	0.603	1.51	0.833	1.34
CCOC(=O)[C@H](CC(C)C)NC(=O)CCC1CC(OC(=O)NCc2ccc3c(c2)OCO3)CC2(CCCC(COC(=O)NCc3ccccc3)O2)O1 (stereo not given in full)	0.58	-0.197	-0.495	-0.403 (inactive)	0.713	0.486	0.316	0.675	0.425	-0.0973
C#CCCCON=C1C[C@@H](O)[C@@H](O)[C@@H]2[C@@H]3C(=O)N(CC)C(=O)[C@@H]3CC[C@H]12	0.581	-0.189	-0.267	0.385 (inactive)	0.301	-0.396	0.285	-0.331	0.209	-0.124
CCOC(=O)NN=C1C[C@@H](O)[C@@H](O)[C@@H]2[C@@H]3C(=O)N(C[C@@H]4CCCO4)C(=O)[C@@H]3CC[C@H]12	0.348	-0.0748	-0.317	0.488 (inactive)	0.515	0.417	0.401	0.264	0.504	0.17
CCN1C(=O)[C@H]2[C@H]3[C@H](O)[C@H](O)CC(=NNC(=O)OCc4ccccc4)[C@@H]3CC[C@H]2C1=O	-0.16	0.118	0.78	-0.176 (inactive)	-0.163	-0.612	-0.241	-0.0709	0.131	-0.291
CC(C)CON=C1[C@H]2CCn3c(=O)n(C)c(=O)n3[C@H]2[C@H](O)[C@@H]2O[C@H]12	0.59	-0.339	-0.507	0.253 (inactive)	0.401	0.481	0.377	0.703	0.708	0.283
CO[C@H]1COC(=O)[C@H](CCSC)NC(=O)CC=C[C@@H](C)[C@H](OC)COC(=O)[C@@H](OCc2ccccc2)C=C[C@@H]1C	0.988	-0.488	-0.513	0.45 (inactive)	0.605	0.751	0.975	0.922	1.38	0.824

SMILES	composite z-score [1]	composite z-score [2]	composite z-score [3]	z-score [4]	composite z-score [5]	composite z-score [6]	composite z-score [7]	composite z-score [8]	composite z-score [9]	composite z-score [10]
O=C1[C@H]2[C@H]3[C@H](O)[C@H](O)CC(=NO[C@@H]4O[C@H](CO)[C@@H](O)[C@H](O)[C@H]4O)[C@H]3CC[C@H]2C(=O)N1C[C@@H]1CCCO1	0.323	-0.273	-0.344	0.0676 (inactive)	0.0269	-0.027	0.522	0.0553	-0.0079	-0.915
Cc1ccc(C(C)C)n1C(=O)OC(C)(C)C	-0.0286	-0.271	-0.611	-1.45 (inactive)	0.789	0.61	0.55	0.807	0.768	-0.124
CCN1C(=O)[C@H]2[C@H]3[C@H](O)[C@H](O)CC(=NO[C@@H](C)c4cc(-c5c(C)cc(C)cc5C)no4)[C@@H]3CC[C@H]2C1=O	0.808	0.101	-0.239	-0.111 (inactive)	0.841	1.24	0.451	1.18	0.647	-0.989
C[C@@H]1CC[C@H]2C(=O)O[C@@H](COc3ccc(C(C)(C)C)cc3)CN2[C@H]1c1ccc(Br)cc1	0.418	-0.251	-0.427	0.0739 (inactive)	0.0543	0.158	-0.0032	0.0224	0.191	0.0996
CC(=O)OC[C@H]1O[C@H](CC=NOC[C@@H](O)COCc2ccco2)C=C[C@@H]1OC(C)=O	0.717	-0.233	-1.06	-0.0391 (inactive)	0.397	1.24	1.58	1.37	1.74	1.14
CCOC(=O)NN=C1C[C@@H](O)[C@@H](O)[C@@H]2[C@@H]3C(=O)N(c4ccc(F)cc4F)C(=O)[C@@H]3CC[C@H]12	-0.304	-0.349	-0.626	-1.43 (inactive)	0.158	0.544	0.742	0.438	0.871	0.0584
CCc1cc2c(nc1CC)CCN(CCC(C)=NOC(C)CN1CCCCc3nc(C)c(C)cc31)C2 (stereo not given)	0.526	-0.0521	-0.215	-0.242 (inactive)	0.628	1.25	0.81	1.19	0.841	1.31
CCOC(=O)[C@H](Cc1ccccc1)NC(=O)CCC1CC(OC(=O)NCc2cccc3ccccc23)CC2(CCCC(COC(=O)NCCc3ccccc3OC)O2)O1 (stereo not given in full)	0.405	-0.0537	-0.409	0.223 (inactive)	0.791	0.583	0.454	1.07	0.331	-0.251
O=C(NN=C1C[C@@H](O)[C@@H](O)[C@@H]2[C@@H]3C(=O)N(Cc4ccccc4)C(=O)[C@@H]3CC[C@H]12)OCc1ccccc1	-0.944	-0.427	-0.47	-0.865 (inactive)	0.773	0.256	0.39	0.315	0.698	-0.0371
CC(CCC(=O)OC[C@H]1O[C@H](C#Cc2ccccc2)C=C[C@@H]1Oc1ccc(C)cc1)=NOC[C@@H](C)[C@H](OCc1ccccc1)C(C)C	-1.11	-0.247	-0.506	0.371 (inactive)	-0.434	-1.3	-1.05	-1.09	-0.613	0.211
CC(CCC(=O)OC[C@H]1O[C@H](C#Cc2ccccc2)C=C[C@@H]1Oc1ccc(C)cc1)=NO[C@@H](C)c1cc(-c2c(C)cc(C)cc2C)no1	0.199	-0.293	-0.0256	0.0536 (inactive)	-1.43	-1.48	-0.983	-1.27	-0.465	0.486
COC(=O)[C@H](C)NC(=O)CCC1CC(OC(=O)NCc2cccc3ccccc23)CC2(CCCC(COC(=O)NCCC(C)C)O2)O1 (stereo not given in full)	1.41	-0.144	-0.391	-0.119 (inactive)	0.481	0.247	0.374	0.463	0.188	0.199
O=C1[C@H]2[C@H]3[C@H](O)[C@H](O)CC(=NOC[C@@H](O)COCc4ccco4)[C@@H]3CC[C@H]2C(=O)N1C1CCCCC1	0.225	-0.401	-1.26	0.76 (inactive)	-0.102	1.04	0.783	1.36	1.46	1.23
COc1ccc(OC[C@H]2CN3[C@@H](CC[C@@H](C)[C@@H]3c3ccc(Br)cc3)C(=O)O2)cc1	0.233	-0.278	-0.345	-0.319 (inactive)	0.0848	0.16	0.204	0.142	0.344	0.607
CO[C@@H]1COC(=O)CC=C[C@H](C)[C@H](OC)COC(=O)[C@@H]2CCCN2C(=O)CC=C[C@H]1C	0.811	-0.48	-1.38	-0.127 (inactive)	0.487	0.562	1.15	1.25	1.52	1.14
O=C1[C@H]2[C@H]3[C@H](O)[C@H](O)CC(=NO[C@@H]4O[C@H](CO)[C@@H](O)[C@H](O)[C@H]4O)[C@@H]3CC[C@H]2C(=O)N1C1CCCCC1	0.203	-0.275	-0.458	-0.155 (inactive)	0.57	0.607	0.46	0.542	0.353	-0.224
